Screening data: PubChem, National Center for Advancing Translational Sciences (NCATS)
FLuc counter: inhibits or activates purified firefly luciferase, miR-21 counter-screen; Potency, µM (top dose mostly 57.5 µM), inactives show at the top dose activity change, negative = inhibition, hits mostly inhibitors; purified FLuc, Km substrates, luminescence inhibition; 360,000 compounds, 6.9% hits; AID 588342;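 also: plate controls were vehicle for no effect and reference inhibitor for full effect; nearly all actives have a fitted effect of over 55% in size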
Target sequence (P08659 whole entry, looked up): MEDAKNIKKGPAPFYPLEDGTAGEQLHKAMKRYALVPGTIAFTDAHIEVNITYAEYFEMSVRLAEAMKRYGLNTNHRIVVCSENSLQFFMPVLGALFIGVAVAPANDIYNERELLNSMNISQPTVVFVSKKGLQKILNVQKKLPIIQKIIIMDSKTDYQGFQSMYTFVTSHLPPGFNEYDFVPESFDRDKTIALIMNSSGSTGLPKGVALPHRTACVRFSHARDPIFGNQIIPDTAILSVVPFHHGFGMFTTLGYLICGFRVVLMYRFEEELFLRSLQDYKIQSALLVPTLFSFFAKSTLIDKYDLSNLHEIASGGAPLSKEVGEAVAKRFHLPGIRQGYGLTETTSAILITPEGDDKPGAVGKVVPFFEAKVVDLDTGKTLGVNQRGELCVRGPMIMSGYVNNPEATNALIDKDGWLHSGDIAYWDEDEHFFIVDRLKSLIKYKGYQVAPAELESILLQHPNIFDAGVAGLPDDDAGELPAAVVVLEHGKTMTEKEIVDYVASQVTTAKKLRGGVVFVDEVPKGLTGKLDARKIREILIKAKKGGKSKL
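Purified P. pyralis luciferase (10nM final) with 10uM D-luciferin and 10uM ATP (Km levels) in 50mM Tris acetate pH 7.5, 10mM Mg acetate, 0.01% Tween-20, 0.05% BSA; qHTS 6-point titration, ~60 µM downward; luminescence read.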
ELG1 DNA repair: inhibitors of ELG1-dependent DNA repair in HEK293T cells; AID 504467; HEK293T ELG1-luciferase reporter, luminescence, 16 h; DNA damage induced by 5-fluorouridine; 330,000 compounds, 2.3% hits; Potency, µM (top dose mostly 46.1 µM), without a hit: at the highest dose activity change, negative = inhibition, usual class: inhibitors; also: % is scaled to controls: 0 for no effect and ±100 for the full control effect; nearly all actives have a fitted effect of over 55% in size
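Reporter activity after DNA damage by 5-fluorouridine is monitored. Compound-treated cells incubate 16 hr at 37 °C, then ONE-Glo is added for 30 min before luminescence reading.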
SMN2 splice enh: increases expression of the SMN2 splice variant; HEK293 SMN2-luciferase splicing reporter, luminescence, 30-36 h; Potency, µM (titrated, usually from 46.1 µM), inactives show at the highest dose activity change, positive = activation, usual class: activators; 210,000 compounds, 2.8% hits; AID 1458; also: % of control where 0% means no effect; nearly all actives have a fitted effect of over 55% in size
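HEK293 cells carry an SMN2 minigene-luciferase reporter in which exon 7 inclusion puts luciferase in frame. Cells were seeded at 2000 cells/well, attached for 10-12 hours, then exposed to compounds for 30-36 hours at 37C before ONE-Glo luminescence.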
Rab9 promoter act: activators of Rab9 promoter; Potency, µM (doses to about 9.22 µM), without a hit: top-dose activation, negative = inhibition, actives largely listed as activators; AID 485297; 320,000 compounds, 2.8% hits; Huh7 Rab9 promoter-luciferase reporter, luminescence, 24 h; also: % of control where 0% means no effect; nearly all actives have a fitted effect of over 60% in size
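Luciferase signal after 10 min detection reagent at ambient indicates Rab9 promoter upregulation; stably transfected Huh7 cells were treated 24 h with compound in DMSO at 37 °C, 5% CO2.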
NPC1 prom act: NPC1 promoter activation. Potency, µM (series often up to 9.22 µM), for the others: at the top dose activation, most hits filed as activators. Huh7 NPC1 promoter luciferase reporter, 24 h. 320,000 compounds, 2.4% hits. AID 485313; also: % of control where 0% means no effect; nearly all actives have a fitted effect of over 60% in size
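NPC1 promoter–luciferase Huh7 cells; 24 h compound; luminescence.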
ELG1 genotoxic: induces genotoxicity in HEK293T cells with luciferase-tagged ELG1; HEK293T ELG1-luciferase reporter, luminescence, 16 h; Potency, µM (highest dose often 46 µM), without a hit: top-dose activity change, positive = activation, most hits filed as activators; 330,000 compounds, 1.3% hits; AID 504466; also: % of control where 0% means no effect; nearly all actives have a fitted effect of over 60% in size
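Luminescence read-out: rising ELG1-luciferase signal, reflecting elevated ELG1 protein under genetic stress, flags genotoxic compounds. Cells were treated for 16 hr at 37 °C before ONE-Glo detection.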
The depositor's hits bear a star; [ ] = another dose, or the depositor's remark. Most compounds without a hit are left out; they make up all but 9.4% or so of the library. Calls follow the shape of the dose curve; as a rule, active = well fitted curve in the direction sought with a large enough effect; inconclusive = small, poorly fitted or top-dose-only effect, or another doubt; inactive = no such curve, though single readings can be large; an effect the other way counts as inactive or inconclusive. Potency is read from the fitted curve at half-maximal effect.

For CCc1ccccc1NC(=O)CN(c1cc(C(F)(F)F)ccc1Cl)S(=O)(=O)c1ccccc1 the results were FLuc counter -5.7% and SMN2 splice enh -2.9%.
`CN(Cc1cn(-c2ccccc2)nc1-c1cc2ccccc2o1)C(=O)CCC(=O)O` gave FLuc counter 3.01µM*, ELG1 DNA repair inconclusive, SMN2 splice enh 4.6%, Rab9 promoter act 27.0%, NPC1 prom act 17.3% and ELG1 genotoxic inconclusive.
`CCOC(=O)c1ccc(N2CCN(c3cc(C)ccc3C)CC2)c(NC(=O)Nc2ccc(Cl)cc2)c1` gave FLuc counter 1.3%.
`O=C(CCl)N1N=C(c2cccs2)CC1c1ccco1` (stereo not given) gave FLuc counter -1.5%, ELG1 DNA repair 23.1µM*, Rab9 promoter act -62.2%, NPC1 prom act -36.3% and ELG1 genotoxic -9.0%.
Screening CC(C)Oc1ccc(CNC(=O)Nc2ccc3c(c2)N(C)C(=O)c2ccccc2S3)cc1 returned FLuc counter -0.3%.
For COc1ccc2cc(CCNS(=O)(=O)c3ccc(C)cc3)c(=O)[nH]c2c1 the results were FLuc counter -2.3% and SMN2 splice enh -20.8%.
`CCOC(=O)c1[nH]c2ccccc2c1NC(=O)c1ccc(Br)o1` gave FLuc counter 1.7%, ELG1 DNA repair 23.1µM*, SMN2 splice enh -60.4%, Rab9 promoter act 2.3%, NPC1 prom act -0.4% and ELG1 genotoxic -6.5%.
`CC(C)(C)C1CCc2c(sc3ncn(N)c(=N)c23)C1` (stereo not given) gave FLuc counter -2.7%, ELG1 DNA repair inconclusive, Rab9 promoter act -2.4%, NPC1 prom act -1.9% and ELG1 genotoxic -10.0%.
For O=C(COc1ccc(Cl)cc1Br)Nc1ccncc1 the results were FLuc counter 9.53µM*, ELG1 DNA repair inconclusive, Rab9 promoter act 2.3%, NPC1 prom act inconclusive and ELG1 genotoxic inconclusive.
O=C(Nc1ccc2c(c1)CCC2)c1ccc(Br)o1 was read as FLuc counter 6.75µM*, ELG1 DNA repair inconclusive, SMN2 splice enh 12.6µM*, Rab9 promoter act 3.16µM*, NPC1 prom act 3.55µM* and ELG1 genotoxic 6.51µM*.
`COC(=O)C(Cc1ccc(O)cc1)NC(=O)c1ccccc1` (stereo not given) gave FLuc counter 19µM*, ELG1 DNA repair 12.1%, SMN2 splice enh 29.4%, Rab9 promoter act -3.4%, NPC1 prom act -5.2% and ELG1 genotoxic -0.2%.
`CS/C(N)=N/N=C/c1ccc([N+](=O)[O-])cc1` gave FLuc counter 21.3µM*, ELG1 DNA repair inconclusive, SMN2 splice enh 7.5%, Rab9 promoter act inconclusive, NPC1 prom act 2.82µM* and ELG1 genotoxic inconclusive.
Screening COc1cc(CNC(=O)c2ccc3c(c2)c(C)c(C)n3Cc2cccc(C)c2)cc(OC)c1OC returned FLuc counter -9.6%.
O=C(O)C1(C(=O)O)CCN(S(=O)(=O)c2ccccc2)CC1 was read as SMN2 splice enh -2.1%[9.22 µM].
Screening Cc1cc(Cl)ccc1NC(=O)C1CCN(c2nnc(-n3c(C)ccc3C)s2)CC1 returned FLuc counter 2.6% and SMN2 splice enh -11.7%.
Fc1ccc(Nc2ncnc3c2nc2n3CCCCC2)c(F)c1 was read as FLuc counter 21.3µM*.
For CC(C)(C)OC(=O)NCC12C=CC(O1)C1C(=O)N(Cc3ccccc3)C(=O)C12 (stereo not given) the results were FLuc counter 0.9%, ELG1 DNA repair 23.1µM*, SMN2 splice enh -24.4%, Rab9 promoter act -0.4%, NPC1 prom act -6.3% and ELG1 genotoxic -11.8%.
Screening O=[N+]([O-])c1cccc(-c2ccc(C(=S)N3CCN(c4ccccc4)CC3)o2)c1 returned FLuc counter inconclusive, ELG1 DNA repair 0.0%, Rab9 promoter act -0.9%, NPC1 prom act 7.7% and ELG1 genotoxic -7.8%.
COc1ccc(S(=O)(=O)NCCS(=O)(=O)N2CCN(c3ccccc3)CC2)cc1C was read as FLuc counter -10.3%.
For CCc1ccc(C(=O)CSc2n[nH]c(C)n2)cc1 the results were FLuc counter 21.3µM*, ELG1 DNA repair 2.1%, SMN2 splice enh 5.2%, Rab9 promoter act inconclusive, NPC1 prom act 29.9% and ELG1 genotoxic 5.0%.
`CC(C)(C)c1ccc(C(=O)NCC(=O)OCC(=O)N2CCCC2)cc1` gave FLuc counter 15.1µM*, ELG1 DNA repair 14.7%, Rab9 promoter act -3.5%, NPC1 prom act -0.5% and ELG1 genotoxic 0.2%.
Screening [O-]/[N+](=C\c1ccc(OC(F)F)cc1)c1ccccc1 returned FLuc counter 15.1µM*, ELG1 DNA repair inconclusive, SMN2 splice enh -0.6%, Rab9 promoter act inconclusive, NPC1 prom act inconclusive and ELG1 genotoxic 12.1%.
COc1ccc2c(c1)c(=O)oc1c(C)c(OC(C)C(=O)NCC3CCC(C(=O)O)CC3)ccc12 (stereo not given) was read as FLuc counter 15.1µM*, ELG1 DNA repair 0.0%, Rab9 promoter act 4.9%, NPC1 prom act 7.8% and ELG1 genotoxic 9.1%.
Nc1ccc2oc3ccccc3c2c1 was read as FLuc counter inconclusive, ELG1 DNA repair inconclusive, SMN2 splice enh 11.2µM*, Rab9 promoter act inconclusive, NPC1 prom act inconclusive and ELG1 genotoxic 22.5%.
For O=C(COc1ccccc1F)Nc1c(C(=O)Nc2cccc(F)c2)oc2ccccc12 the results were FLuc counter 5.6% and SMN2 splice enh 6.0%.
For Oc1ccc(/C=N/Nc2cccc3cccnc23)c(O)c1 the results were FLuc counter 4.78µM*, ELG1 DNA repair inconclusive, SMN2 splice enh 12.6µM*, Rab9 promoter act 3.16µM*, NPC1 prom act 9.4% and ELG1 genotoxic 6.51µM*.
Screening O=C(CSc1nnc(NC(=O)c2ccco2)s1)Nc1ccccc1F returned FLuc counter 15.1µM*, ELG1 DNA repair 7.4%, SMN2 splice enh 9.7%, Rab9 promoter act -0.1%, NPC1 prom act -1.6% and ELG1 genotoxic 4.2%.
`CC1CCCN(Cc2c(O)ccc3c(=O)c(-c4ccc(Cl)cc4)c(C(F)(F)F)oc23)C1` (stereo not given) gave FLuc counter 1.5% and SMN2 splice enh -5.8%.
Cc1ccccc1NC(=S)NCCc1ccccc1 was read as FLuc counter 1.3%, ELG1 DNA repair 0.7%, SMN2 splice enh inconclusive, Rab9 promoter act -2.6%, NPC1 prom act -1.3% and ELG1 genotoxic 0.3%.
